# This is one part of a sample in which hits are shown more often than they occur.
# Dicer inh = inhibitors of Dicer pre-microRNA processing, primary screen, biochemical, cat-ELCCA, chemiluminescence; Endoribonuclease Dicer (Homo sapiens), Q9UPY3; cat-ELCCA pre-miR-21 Dicer processing; active compounds read high; z-score at 25 µM; 47,000 tested, 6% active; AID 1347074, 2019; in the data active means z-score above about 3, passing the limit was not always enough;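 further: higher signal means more uncleaved substrate so more Dicer inhibition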
# Numbers stand for hits; n = inactive.
SMILES,Dicer inh
Oc1ccccc1Nc1nc(NCc2ccco2)c2ccccc2n1,3.11
CCOc1ccccc1C(=O)NC(Nc1ncccn1)(C(F)(F)F)C(F)(F)F,n
c1ccc(-c2nc3ccccc3s2)cc1,n
O=C(OCc1ccccc1)c1cnc(N2CCSCC2)nc1C(F)(F)F,n
O=C1CC(NCC2CCCO2)C(=O)N1c1ccc(F)cc1 (configuration not stated),n
COc1ccc(NS(=O)(=O)c2ccc(F)cc2)cc1OC1CCCC1,n
CCOC(=O)c1c(C)oc2ccc(NS(=O)(=O)c3cccc4cccnc34)cc12,n
CN(C)C(=O)c1cccc2c1-c1ccccc1C2,n
O=c1[nH]nc(SCc2c(F)cccc2Cl)n1-c1ccccc1C(F)(F)F,n
Cc1ccc(/C=C/c2nn3c(-c4ccco4)nnc3s2)cc1C,n
C=C(C)CSc1nnc2c(n1)[nH]c1ccccc12,3.58
COc1ccccc1OCC(=O)N(Cc1cccs1)C1CCS(=O)(=O)C1 (configuration not stated),n
O=C1CC(c2cccs2)CC2=C1C(c1ccc(Cl)cc1)Nc1ccccc1N2 (configuration not stated),n
CC(C)(C)Nc1nc(C(=O)O)nc(N2CCOCC2)n1,n
Cc1cccc2[nH]c(-c3ccccc3)nc12,n
Nc1ncnc2nc(SCCC(=O)O)[nH]c12,3.8
C=C(C)c1cccc(C(C)(C)NC(=O)NCCc2ccc(F)cc2)c1,n
CC1(C)CC(=O)C2=C(C1)Nc1nc(-c3cccc(Cl)c3)nn1C2c1ccc2c(c1)OCO2 (configuration not stated),n
COc1ccc(Br)c(OC)c1C(=O)NC(=O)Nc1c(F)cccc1F,n
COc1ccc(CCNc2ncnc3sc4c(c23)CCC(C)C4)cc1OC (configuration not stated),n
COC(=O)C(Cc1ccccc1)NC(C)=O (configuration not stated),n
Cc1nn(-c2ccccc2)c(C)c1-c1ccccc1O,n
Cc1cnn2c3c(cnc12)C(=O)c1ccccc1-3,n
O=C(Cc1ccccc1)c1ccc(Cl)cc1,n
CCOC(=O)c1ccc2nc(C)c(C)nc2c1,4.8
SMILES,Dicer inh
O=C(O)c1ccc(N2C(=O)CC(N3CCN(Cc4ccc5c(c4)OCO5)CC3)C2=O)cc1 (configuration not stated),n
COc1ccc(C2Nn3c(C)nnc3SC2C(=O)N2CCCC2)cc1Br (configuration not stated),n
Cc1cc2n(n1)C(c1sccc1C)Nc1ccccc1-2 (configuration not stated),n
CN(C)c1c(F)cc(/C(N)=N/O)cc1F,n
COC(=O)CSc1cc(C(F)(F)F)nc2cc(C(C)(C)C)nn12,n
COC(=O)c1sc(SC)c2c1CC(C)(C)CC2=O,n
O=[N+]([O-])c1cc(-c2cnc3ccccc3n2)ccc1Sc1ccc(Cl)cc1,n
COc1ncccc1C(=O)Nc1ccccc1Cl,n
O=C(O)c1cccc2cccc(S(=O)c3cccc4ccccc34)c12 (configuration not stated),n
COC(=O)c1cc(=O)n(-c2cc(C(F)(F)F)cc(C(F)(F)F)c2)[nH]1,n
CSC1=C(C#N)C(=O)NC(c2cccs2)S1 (configuration not stated),n
COc1ccc(-c2nc3n(n2)C(=O)CC(c2cccc4ccccc24)S3)cc1 (configuration not stated),4.2
Cc1cccc(NCN2C(=O)c3ccccc3C2=O)c1C,n
Cc1nn(C(=O)C2CC2)c(C)c1Oc1ccc(Cl)cc1,n
O=C(O)C1C2C=CC(O2)C1C(=O)NCc1ccncc1 (configuration not stated),n
CCCCCCCNc1c2c3c(cccc3n(C)c1=O)C(=O)c1ccccc1-2,n
CCOC(=O)c1cnc(NNS(=O)(=O)c2cc(C)c(Cl)cc2C)nc1C(F)(F)F,n
CCOC(=O)NC(=S)N1CCCC1,n
Nc1ccc(-c2nc3ccc(-c4nc5ccccc5o4)cc3[nH]2)cc1,6.5
Cc1ccc(S(=O)(=O)c2nc(-c3ccco3)oc2N2CCCCC2)cc1,n
CC(C)(C)OCC(CO)NC(=O)OCC1c2ccccc2-c2ccccc21 (configuration not stated),n
c1cc2c(cc1CNCCCN1CCOCC1)OCO2,5.8
Cc1ccsc1/C=C/c1cc(C(F)(F)F)[nH]c(=O)n1,n
O=C(COc1ccc2oc3c(c2c1)CCCC3)Nc1cccc(Br)c1,n
CC(Nc1ncnc2c1oc1ccccc12)C(=O)O (configuration not stated),n
